# Hits are enriched below; roughly 1.6% of the tested compounds scored in any of these assays.
# KCNQ2 inh: rat KCNQ2 potassium channel inhibitors, primary screen, cell-based, CHO-K1, FluxOR thallium flux, B-score; Potassium voltage-gated channel subfamily KQT member 2 (Rattus norvegicus), O88943; 20 min; active compounds read low; B-score at 10 µM; hit rate 1.1% among 310,000;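 active = fluorescence ratio B-score at most minus 3 library SDs, with starting brightness B-score within 2 library SDs, cut at about -5.5 in these data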
# Target sequence (O88943 whole entry, looked up): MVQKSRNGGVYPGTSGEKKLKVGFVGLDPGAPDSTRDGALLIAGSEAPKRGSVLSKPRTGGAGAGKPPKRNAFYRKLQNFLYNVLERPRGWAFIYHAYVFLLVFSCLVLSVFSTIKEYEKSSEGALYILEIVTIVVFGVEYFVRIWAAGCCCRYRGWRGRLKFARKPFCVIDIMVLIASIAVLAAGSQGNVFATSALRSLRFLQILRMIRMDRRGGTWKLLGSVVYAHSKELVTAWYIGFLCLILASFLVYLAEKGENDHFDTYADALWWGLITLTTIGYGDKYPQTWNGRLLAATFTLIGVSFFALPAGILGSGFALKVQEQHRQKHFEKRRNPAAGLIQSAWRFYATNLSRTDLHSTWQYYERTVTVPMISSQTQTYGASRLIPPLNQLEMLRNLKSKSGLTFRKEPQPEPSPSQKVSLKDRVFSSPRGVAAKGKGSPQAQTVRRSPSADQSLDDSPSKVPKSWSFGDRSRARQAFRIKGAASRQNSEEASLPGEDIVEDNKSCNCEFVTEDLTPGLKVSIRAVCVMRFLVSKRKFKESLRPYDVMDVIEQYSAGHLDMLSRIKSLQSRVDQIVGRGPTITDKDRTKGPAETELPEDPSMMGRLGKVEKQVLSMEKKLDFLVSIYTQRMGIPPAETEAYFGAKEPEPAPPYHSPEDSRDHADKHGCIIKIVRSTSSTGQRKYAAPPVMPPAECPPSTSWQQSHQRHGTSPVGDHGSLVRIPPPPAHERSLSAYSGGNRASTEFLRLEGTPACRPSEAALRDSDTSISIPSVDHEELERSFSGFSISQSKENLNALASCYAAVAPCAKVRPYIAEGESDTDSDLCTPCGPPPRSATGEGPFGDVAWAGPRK
# KCNQ2 enhance: potentiators of rat KCNQ2 potassium channel; CHO-K1 KCNQ2, FluxOR thallium flux fluorescence; active compounds read high; B-score at 10 µM; hit rate 0.54% among 310,000; AID 2239, 2010;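 active = fluorescence ratio B-score at least 3 SD of library B-scores, with initial fluorescence B-score within 3 of them, cut at about 5.3 in these data; same plate scores as AID 2156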;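 also: B-score of peak minus minimum over baseline fluorescence ratio after K+ and Tl+ stimulus; positive B-score means potentiation of KCNQ2 with more thallium influx and brighter signal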
# KCNQ2 inh conf: rat KCNQ2 potassium channel inhibitors, confirmation, cell-based, thallium flux | shares compounds with KCNQ2 inh | KCNQ2-expressing cells, inhibition; active compounds read low | activity change, negative = inhibition, % at 10 µM | hit rate 57% among 1,000
# KCNQ1 spec: human KCNQ1 channel inhibition, counter-screen for KCNQ2 inhibitor project, cell-based, FluxOR thallium flux. shares compounds with KCNQ2 inh. KCNQ1-expressing cells, FluxOR thallium flux fluorescence; active compounds read low. activity change, negative = inhibition, % at 10 µM. hit rate 15% among 1,000. AID 493026, 2011;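 active = activity change at least 3 SD of negative controls below their mean in both duplicate wells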;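 also: CHO cells stably transfected with KCNQ1 and depolarized by potassium stimulus; peak minus minimum fluorescence over baseline after thallium addition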
# CHO parental ctr: thallium flux change in parental CHO cells, counter-screen for KCNQ2 inhibitor project. shares compounds with KCNQ2 inh. active compounds read low. activity change, % at 10 µM. hit rate 14% among 1,000. AID 493029, 2011
# KCNQ2 patch conf: rat KCNQ2 channel inhibitors, confirmation, cell-based, automated patch clamp, single concentration; shares compounds with KCNQ2 inh; KCNQ2-expressing cells, automated patch clamp current; calls only at 10 µM; hit rate 49% among 550; AID 588531, 2011
# Hits are given with their value; - = inactive; . = not tested or not shown; + = active, no number. Unless noted, no rule for the calls is given here.
SMILES,KCNQ2 inh,KCNQ2 enhance,KCNQ2 inh conf,KCNQ1 spec,CHO parental ctr,others
COc1cccc(-c2cc(C(=O)Nc3cccnc3)c3ccccc3n2)c1,-,.,.,.,.,
O=C(CSc1nc2ccccc2c(=O)n1NC(=O)c1ccccc1)c1ccccc1,-12,-,-16%,-,-,KCNQ2 patch conf=+
COc1ccc(C2CC(c3ccccc3)Nc3nc(NC(=O)c4cccs4)nn32)cc1 (stereo not drawn),-,-,.,.,.,
Cc1cccc(C(C(=O)NC2CCCCC2)N(C(=O)c2csnn2)C2CC2)c1 (stereo not drawn),-,-,.,.,.,
O=C(CSc1nc2ccccc2c(=O)n1NC(=O)c1ccccc1)c1ccc(Cl)cc1,-10,-,-30%,-,-,KCNQ2 patch conf=+
COc1ccc(OCC(=O)Nc2c3c(nn2-c2ccccc2)CS(=O)(=O)C3)cc1,-,.,.,.,.,
CC(=O)N1c2ccc(S(=O)(=O)N3CCC(C(=O)Nc4cccc(Cl)c4)CC3)cc2CC1C (stereo not drawn),-,-,.,.,.,
O=C(CN=C1NC(=O)C(c2ccccc2)(c2ccccc2)N1)NCc1ccc(F)cc1,-,.,.,.,.,
CCCCC(=O)Nc1ccccc1N1CCOCC1,-,-,.,.,.,
Brc1ccc(CSc2nccn2-c2ccccc2)cc1,-,.,.,.,.,
COc1ccc(C2=NO[C@@](CC(=O)O)(C(=O)Nc3ccc4c(c3)OCCO4)C2)cc1,-,.,.,.,.,
Cc1cc(C(=O)NCc2ccccc2Cl)c2ccccc2n1,-7.2,-,-22%,-,-,KCNQ2 patch conf=-
Cc1ccccc1NC(=O)c1ccccc1N(C)S(=O)(=O)c1ccccc1,-7.6,-,-20%,-,-,KCNQ2 patch conf=+
CCOC(=O)C(NC(=O)c1ccccc1Cl)(Nc1ccc(C(F)(F)F)cc1)C(F)(F)F (stereo not drawn),-,.,.,.,.,
CCN(Cc1ccc(OC)c(COC)c1)CC1CCCN(CCc2cccc(OC)c2)C1 (stereo not drawn),-,-,.,.,.,
Cc1onc(-c2c(F)cccc2Cl)c1C(=O)c1ccc(F)cc1,-,.,.,.,.,
CCCCOC(=O)/C(=C/C=C/c1ccccc1)NC(=O)c1ccccc1,-6.9,-,-25%,-,-,KCNQ2 patch conf=-
CCc1ccc(C(C)NC(=O)/C(C#N)=C\c2cn[nH]c2-c2ccccc2)cc1 (stereo not drawn),-9.1,-,-,-,-,
Cc1cc(C)cc(C(=O)NCCC(=O)NCc2cc(=O)n(C)c(=O)n2C)c1,-,-,.,.,.,
CCOc1ccc2[nH]c(SCC(=O)OC)c([N+](=O)[O-])c2c1,-,.,.,.,.,
O=C(C(=O)N1CCCCC1)c1c(-c2ccccc2)[nH]c2ccccc12,-,.,.,.,.,
O=C(CCN1CCN(c2ccccc2F)CC1)c1ccc(Br)cc1,-8.5,-,-,-,-,
CC(=O)Nc1ccc(NC(=O)[C@@H](NC(=O)N2C[C@H]3C[C@@H](C2)c2cccc(=O)n2C3)C(C)C)cc1,-,-,.,.,.,
CC(=O)NC(CC(=O)NNC(=O)c1cccs1)c1ccccc1 (stereo not drawn),-,.,.,.,.,
O=C(NCCn1cc(SCc2ccccc2)c2ccccc21)c1ccccc1F,-8.2,-,-,-,-,
SMILES,KCNQ2 inh,KCNQ2 enhance,KCNQ2 inh conf,KCNQ1 spec,CHO parental ctr,others
Cn1cc(/C=N/n2cnc3sc4c(c3c2=O)CCCC4)c2ccccc21,-9.2,-,-,-,-,
Cc1cccc(C=Nc2ccc3c4c(cccc24)CC3)c1O,-,.,.,.,.,
CCCCCc1cc(=O)[nH]c(=S)[nH]1,-,-,.,.,.,
CCOc1ccc(CN(C)C(=O)CNC(=O)c2ccccc2)cc1,-,.,.,.,.,
c1ccc(-c2nc3ccccc3[nH]2)nc1,-,.,.,.,.,
CCC1C(=NO)C(CC)C(c2ccccc2)NC1c1ccccc1 (stereo not drawn),-9.4,-,-39%,-,-,KCNQ2 patch conf=-
O=[N+]([O-])c1c(N2CCN(CCO)CC2)nc2ccccn12,-,-,.,.,.,
CCOC(=O)CNC(=O)COc1ccc(Cl)cc1Br,-,.,.,.,.,
c1ccc(CN2CCC(=NNc3nc4ccccc4[nH]3)CC2)cc1,-,-,.,.,.,
CCC(Oc1ccccc1)C(=O)Nc1cc(C(F)(F)F)ccc1N1CCOCC1 (stereo not drawn),-7,-,-,-,-,
Cc1nn(C(C)C(=O)NCCc2ccco2)c(=O)c2nn(-c3ccccc3)c(C)c12 (stereo not drawn),-,-,.,.,.,
COc1ccccc1S(=O)(=O)Cc1ccc(C(=O)N2CCN(c3cccc(Cl)c3)CC2)o1,-10,-,-37%,-,-,KCNQ2 patch conf=-

# Screens (PubChem BioAssay)
